Source: PubChem BioAssay
Most compounds without a hit are left out; they make up all but 2.7% or so of the library.
pPAFAH inh: inhibitors of human plasma PAF acetylhydrolase (pPAFAH); Q13093; recombinant pPAFAH, FP-rhodamine probe fluorescence polarization; inhibition, % at 3.39 µM; 330,000 compounds, 1.5% hits; AID 463082;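 active means inhibition above the mean inhibition across the screen plus 3 SD, cut at about 25% in these data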;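 further: inhibitors block binding of the rhodamine activity-based probe so polarization drops; 0% = enzyme with DMSO and 100% = wells lacking pPAFAH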
PAFAH1B2 FP inh: PAFAH1B2 (human) inhibition; inhibition, % at 3.39 µM; P68402; recombinant PAFAH1B2, FP-rhodamine activity probe, fluorescence polarization; 340,000 compounds, 1.2% hits; AID 492953;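 active means inhibition above the mean of all tested compounds plus 3 SD, cut at about 24% in these data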;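 further: 0% = enzyme with DMSO and 100% = wells lacking PAFAH1B2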
Target sequence (P68402 whole entry, looked up): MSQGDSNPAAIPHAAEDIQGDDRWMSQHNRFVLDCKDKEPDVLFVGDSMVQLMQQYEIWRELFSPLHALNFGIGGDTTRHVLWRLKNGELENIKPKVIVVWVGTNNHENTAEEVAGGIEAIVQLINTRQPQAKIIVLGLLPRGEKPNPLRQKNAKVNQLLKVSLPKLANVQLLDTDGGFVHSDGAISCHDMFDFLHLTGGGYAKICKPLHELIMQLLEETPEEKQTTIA
TCR CD3 inh: human TCR-CD3 binding inhibition. TAMRA-labeled TCR probe fluorescence, biochemical. inhibition, % at 9.4 µM. 360,000 compounds, 0.37% hits. AID 651800; in the data active means inhibition above about 19%;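 further: recombinant mutant TCR 2C K166C tagged with TAMRA read by polarization; 0% = receptor in buffer alone and 100% = receptor with positive control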
PAFAH1B3 inh: PAFAH1B3 (human) inhibition; Q15102; recombinant PAFAH1B3, FP-rhodamine probe, fluorescence polarization; inhibition, % at 3.39 µM; 340,000 compounds, 0.28% hits;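 active means inhibition above the screen-wide average of all tested compounds plus 3 SD, cut at about 25% in these data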;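 further: 0% = enzyme with DMSO only and 100% = wells lacking PAFAH1B3 protein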
Target sequence (Q15102 whole entry, looked up): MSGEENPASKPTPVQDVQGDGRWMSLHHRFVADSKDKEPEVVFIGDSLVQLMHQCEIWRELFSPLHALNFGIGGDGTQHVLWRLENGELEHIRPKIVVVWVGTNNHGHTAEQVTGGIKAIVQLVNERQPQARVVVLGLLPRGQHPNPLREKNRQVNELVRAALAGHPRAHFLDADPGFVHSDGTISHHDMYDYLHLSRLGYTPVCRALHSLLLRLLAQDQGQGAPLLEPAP
PAFAH2 inh: inhibitors of human PAFAH2; recombinant PAFAH2, FP-rhodamine activity probe, fluorescence polarization; Q99487; inhibition, % at 3.39 µM; AID 492956; 340,000 compounds, 0.99% hits;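 active means inhibition above the mean over all tested compounds plus 3 SD, cut at about 30% in these data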;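 further: inhibitors block probe labeling of enzyme so polarization drops; 0% = enzyme with DMSO and 100% = wells lacking PAFAH2 protein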
Active calls of the source: *; nt = not tested or not shown; ! = not active in a repeat.

SMILES	pPAFAH inh	PAFAH1B2 FP inh	TCR CD3 inh	PAFAH1B3 inh	PAFAH2 inh
CCN(CC)c1nc(N)c2c(N)nc3c(c2c1C#N)CC(c1ccccc1)O3 (stereo not given)	19.6	6.6	1.3	4.5	18.0
CN(CCOc1ccc(Cl)cc1)C(=O)c1cc([N+](=O)[O-])ccc1N1CCOCC1	-1.3	4.9	11.9	6.4	-0.8
O=C(NCC(c1ccco1)N1CCCC1)c1cccc(NS(=O)(=O)c2ccc(Br)cc2)c1 (stereo not given)	1.6	13.8	1.5	8.3	4.9
Cc1ccc(NC(=O)/C(C#N)=C(\N)C(Cl)(Cl)Cl)nc1	5.5	44.9*	nt	42.6*	41.0*
CC(C)NC(=O)OC[C@H]1O[C@H](C#Cc2ccc(C(C)(C)C)cc2)C=C[C@H]1O	nt	nt	-1.8	nt	nt
O=C1N[C@@H](Cc2c[nH]c3ccccc23)COC(=O)[C@@H](Cc2ccc(F)cc2)C/C=C\C[C@H]1CC(=O)N(CCO)Cc1ccccc1	28.5*	15.2	-3.3	5.2	4.0
CC1CCN(S(=O)(=O)c2ccc(NC(=O)Cc3cccs3)cc2)CC1	13.1	31.0*	3.8	-0.6	2.3
CN1OC[C@@H]2CN(C(=O)C(C)(C)C)[C@H](c3cccc(Oc4ccccc4)c3)C[C@@H]21	nt	nt	4.2	nt	nt
N/C(=N\OC(=O)CCC1CCCC1)c1ccc(Cl)cc1	-2.2	25.3*	5.3	-6.5	9.8
CCC(C)Nc1nc(-c2ccc3c(c2)NC(=O)CO3)cs1 (stereo not given)	25.1*	-0.4	-6.9	1.1	3.3
O=C(c1cc(C2CCCCN2S(=O)(=O)Cc2ccccc2)on1)N1CCOCC1 (stereo not given)	nt	nt	-3.5	nt	nt
Cc1ccc(NC(=O)COC(=O)c2cc(-c3cccs3)nn2-c2ccccc2)cc1[N+](=O)[O-]	6.4	3.0	-0.6	2.4	4.9
O=C(COC(=O)C1(c2ccc(F)cc2)CCCC1)N1CCN(C(=O)c2ccco2)CC1	3.5	33.4*	-9.3	11.0	5.4
COc1ccc2[nH]cc(CCNC(=O)CC[C@H]3O[C@@H](n4cc(C)c(=O)[nH]c4=O)C[C@@H]3O)c2c1	3.9	7.2	-0.4	9.2	2.8
CC1(C)CC(=O)C2=C(C1)c1c(ccc3ccccc13)NC2c1ccc(C(=O)O)cc1 (stereo not given)	5.1	-1.8	-0.1	-1.5	4.7
O=C(/C=C/c1ccc(OC(F)F)cc1)OCC(=O)N1CCC(c2ccccc2)=N1	-2.0	5.5	2.3	8.1	-0.7
O=[N+]([O-])c1cc(/C=N\Nc2nc(-c3ccccc3)cs2)ccc1O	31.0*	12.6	8.1	21.6	32.1*
O=C(Nc1ccc(S(=O)(=O)Nc2ncccn2)cc1)C12CC3CC(CC(Cl)(C3)C1)C2	13.2	29.7*	1.6	10.3	5.8
CC(C)[C@H](CN1CCC[C@H]1CN1C(N)=NC[C@H]1C(C)C)N1C[C@@H](Cc2ccccc2)N(CCCC2CCCC2)C1=N	-2.1	5.4	nt	-0.2	2.1
Cc1ccc(O)c(NC(=S)NC(=O)/C=C/c2ccco2)c1	25.2*	2.4	14.3	7.0	-4.5
S=c1[nH]nc(CCSCc2ccccc2)n1-c1ccccc1	4.4	27.6*	9.4	8.1	10.8
Cc1ccc(S(=O)(=O)NNC(=O)CCC(=O)Nc2ccc(C)cc2C)cc1	3.1	0.4	-1.6	1.2	-9.2
CC(=O)C(=Nc1ccc(Cl)cc1Cl)NNc1cccc(Cl)c1	25.0*	-1.4	4.0	0.8	-6.9
O=C(C(=O)N1CCC(CNC(=O)c2ccccc2F)CC1)c1cc2ccccc2o1	nt	nt	0.8	nt	nt
CS(=O)(=O)C1=NSC2=NC(=O)/C(=C\c3cccn3-c3ccc(Cl)cc3)C(=N)N21	-11.5	63.8*	3.7	5.3	-8.9
SMILES	pPAFAH inh	PAFAH1B2 FP inh	TCR CD3 inh	PAFAH1B3 inh	PAFAH2 inh
COC(=O)[C@]12C[C@H](CC(=O)N3CCC(c4ccccc4)CC3)C(=O)N(Cc3ccccc3)C1=C[C@H](C(C)(C)C)O[C@@H]2C	nt	nt	3.9	nt	nt
CCOc1ccccc1NC(=O)c1cccc(S(=O)(=O)N(Cc2ccccc2)c2ccccc2OC)c1	1.6	-4.6	-0.8	-4.0	-9.1
O=C1OC(c2cccs2)=N/C1=C\c1ccc(-c2cccc(Cl)c2)o1	29.7*	1.6	0.2	-0.5	5.3
Cc1cc(F)ccc1NC(=O)c1ccc(NS(=O)(=O)c2cc(C(C)(C)C)ccc2C)cc1	25.1*	-10.3	-3.7	-33.5	-23.1
O=C(NNC(=O)c1ccccc1Cl)c1csc(N2CCOCC2)n1	2.0	-5.1	7.5	1.6	-8.8
CCCN1CCCCC(NC(=O)c2ccc(C)cc2C)C1=O (stereo not given)	nt	nt	0.0	nt	nt
Cc1cccc(Oc2cc(NC(=O)Cn3cnc([N+](=O)[O-])n3)cc([N+](=O)[O-])c2)c1	29.0*	1.3	-3.0	-1.8	-13.4
CCCCCC(=O)Nc1nc(C)c(-c2csc(Nc3ccc(Cl)cc3)n2)s1	9.8	8.7	-0.4	18.5	-7.7
C/C(=N\NC(=O)c1cccc(N/N=C(\C)c2cc(O)ccc2O)c1)c1cc(O)ccc1O	31.6*	8.6	29.6*	16.5	9.1
COc1ccc(C(=O)NC(=O)CSc2nc3nc(C)cc(C)n3n2)cc1	4.5	3.5	4.1	2.2	-4.3
Cc1cc(/C=C2\SC(=S)NC2=O)c(C)n1-c1ccccc1	30.3*	nt	5.5	nt	nt
COc1cccc(CC(=O)Nc2ccc(F)c(S(=O)(=O)N3CCOCC3)c2)c1	nt	2.7	-6.2	-0.1	-6.8
FC(F)(F)c1cccc(NC(=S)NNC(=S)NCc2ccccc2)c1	47.7*	19.0	-0.4	15.7	14.3
Cc1ccc(C)c(S(=O)(=O)N2CCN(C(=O)CN3C(=O)C4CC=CCC4C3=O)CC2)c1 (stereo not given)	nt	2.4	-4.0	-4.7	4.9
Cc1ccc(-c2nn3c(C)nnc3c3ccccc23)cc1S(=O)(=O)NC(C)c1ccccc1 (stereo not given)	3.6	25.9*	-7.7	3.8	-10.0
S=c1[nH]nc(-c2ccccc2)n1/N=C/C=C/c1ccco1	31.1*	0.6	4.9	14.8	11.0
COc1ccc(CN2C(=O)c3ccccc3C2C(=O)NC2CCCC2)c(OC)c1 (stereo not given)	0.9	6.3	-3.8	-1.1	3.1
CC(=O)Nc1cc(-c2ccccc2N(C)C)cn2c(-c3ccccc3)cnc12	nt	nt	4.6	nt	nt
Cc1cc(N2CCNC[C@H]2C)ccc1N1CCN(Cc2ccccc2)[C@@H](C)C1	nt	nt	-3.6	nt	nt
Nc1cccc(Nc2ccccc2)c1	1.2	5.2	4.2	5.3	-1.7
O=C(NC(=S)NNC(=O)[C@H]1C[C@@H]1c1ccccc1)c1ccc(F)cc1	-0.5	3.6	6.9	1.3	0.7
N#C/C(=N\Nc1ccc(Cl)cc1)C(=O)c1ccccc1	26.8*	4.1	-2.3	-3.0	24.9
COc1cc(CNc2ccc(N3CCN(C(C)=O)CC3)cc2)ccc1OCc1ccc(F)cc1	31.0*	8.8	-3.5	8.7	2.4
